Measured values from publication PMC4336329 (PLoS ONE, 2015).
About 14,000 (4.5%) of roughly 310,000 compounds showed an effect of 50% or more. The effect is printed as a negative number. For the sample, strong results were picked, then their nearest neighbours and some compounds at random.

target: human ether-à-go-go-related gene (hERG) potassium channel (human, UniProt Q12809); test: primary screen, population patch clamp on CHO cells stably expressing hERG; higher = less effect of the substance
Sequence (Q12809 whole entry, looked up): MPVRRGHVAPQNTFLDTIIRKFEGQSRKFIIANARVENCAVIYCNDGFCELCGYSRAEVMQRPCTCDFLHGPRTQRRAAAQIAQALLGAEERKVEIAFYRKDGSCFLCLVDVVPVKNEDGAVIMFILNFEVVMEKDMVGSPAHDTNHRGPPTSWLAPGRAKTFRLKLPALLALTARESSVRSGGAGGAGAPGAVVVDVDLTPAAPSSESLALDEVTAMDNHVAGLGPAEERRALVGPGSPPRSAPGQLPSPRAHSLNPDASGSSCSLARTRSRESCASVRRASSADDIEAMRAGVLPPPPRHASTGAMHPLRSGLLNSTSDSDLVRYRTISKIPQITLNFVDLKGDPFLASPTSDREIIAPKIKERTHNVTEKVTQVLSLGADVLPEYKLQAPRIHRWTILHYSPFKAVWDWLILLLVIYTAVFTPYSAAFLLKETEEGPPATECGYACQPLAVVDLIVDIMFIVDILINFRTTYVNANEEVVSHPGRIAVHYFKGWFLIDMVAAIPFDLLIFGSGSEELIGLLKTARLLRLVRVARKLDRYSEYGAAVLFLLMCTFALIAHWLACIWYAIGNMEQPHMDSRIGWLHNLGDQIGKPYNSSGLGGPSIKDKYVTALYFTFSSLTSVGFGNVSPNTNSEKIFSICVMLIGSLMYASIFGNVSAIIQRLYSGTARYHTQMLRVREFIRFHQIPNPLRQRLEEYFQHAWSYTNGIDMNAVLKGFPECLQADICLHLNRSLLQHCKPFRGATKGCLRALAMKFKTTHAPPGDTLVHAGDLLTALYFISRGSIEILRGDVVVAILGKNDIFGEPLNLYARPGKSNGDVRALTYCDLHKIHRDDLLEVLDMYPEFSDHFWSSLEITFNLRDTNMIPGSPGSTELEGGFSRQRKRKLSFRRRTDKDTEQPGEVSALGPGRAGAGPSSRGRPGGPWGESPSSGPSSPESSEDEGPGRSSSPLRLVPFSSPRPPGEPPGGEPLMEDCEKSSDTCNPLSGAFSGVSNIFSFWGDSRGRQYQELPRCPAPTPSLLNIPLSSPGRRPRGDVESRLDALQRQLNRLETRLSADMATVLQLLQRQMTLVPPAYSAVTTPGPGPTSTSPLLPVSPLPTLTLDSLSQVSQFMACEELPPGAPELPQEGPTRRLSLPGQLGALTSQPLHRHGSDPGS
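Note: peak tail current of the secondary pulse compared with the same well before compound.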

Structure (SMILES)	hERG current change (%, negative = inhibition) at 10uM [%]
C[C@@H](C(=O)NC1CCCC1)N1C(=O)N2CCc3c([nH]c4ccccc34)[C@@]2(C)C1=O	-27.5
CN1CCN(c2oc(COc3ccc(-c4ccccc4)cc3)nc2C#N)CC1	-19
CCc1cc(CNC(=O)CC2C(=O)NCCN2Cc2ccccc2C(F)(F)F)on1 (stereo not shown)	10
O=C(NCCS(=O)(=O)N1CCN(c2cccc(Cl)c2)CC1)c1cc(=O)c2ccccc2o1	5.36
CCN(CC)S(=O)(=O)c1cccc(-c2nnc(SCc3nc4ccccc4s3)o2)c1	-3.82
Cc1nn(Cc2ccccc2)c(C)c1C(=O)OCC(=O)Nc1cccc(S(N)(=O)=O)c1	-0.587
CC(C)CCn1c(CN2CCN(C(=O)c3ccco3)CC2)nc2c1c(=O)n(C)c(=O)n2C	-39.9
COc1ccc(CCNC(=O)CCc2nc3ccccc3[nH]2)cc1OC	-7.59
COc1ccc(Br)cc1/C=N/NC(=O)CN1CCN(Cc2ccccc2)CC1	-33.1
Cc1noc(C)c1C(=O)Nc1nc(-c2cccs2)cs1	-56.9
COc1ccc(CCNC(=O)Cc2cccc(C(F)(F)F)c2)cc1OC	5.75
CCN(CC(=O)NCc1cccs1)C(=O)/C=C/c1cccc(Br)c1	-66.8
C=CCn1c(COc2ccc(Cl)cc2)nnc1SCC(=O)NCC(=O)OCC	-31.4
CCO[C@H]1OC(C(=O)Nc2ccccc2)=C[C@@H](C2CC2)[C@@H]1CCCO	1.16
COc1ccc(Cc2nc3ccc(C(=O)N(C)C(C)c4ccon4)cc3o2)cc1 (stereo not shown)	-3.64
CN1CCN(CCCc2c3c(cc4c2CCC4)CCC3)CC1.Cl	-19.8
N#Cc1ccccc1NC(=S)NC(=O)c1cccnc1	13.7
CCc1cccc(NC(=O)CN(c2ccc(C)cc2)S(=O)(=O)c2c(C)noc2C)c1	8.14
Oc1ccc(Cl)cc1Nc1nc(NCC2CCCO2)c2ccccc2n1 (stereo not shown)	23
O=C(OCc1ccc([N+](=O)[O-])cc1)C1CC(=O)N(c2ccccc2)C1 (stereo not shown)	-69.1
CCOC(=O)c1cnc2c(Cl)c(Cl)ccc2c1N1CCN(C)CC1.Cl	-55.5
COc1cc(CNCCN2CCOCC2)ccc1OCc1cccc(Cl)c1.Cl	-63.2

Structure (SMILES)	hERG current change (%, negative = inhibition) at 10uM [%]
CC(=O)N1N=C(c2ccc3nccnc3c2)CC1c1ccccc1 (stereo not shown)	-34.9
Cc1c(C(c2cccc([N+](=O)[O-])c2O)c2c(C)n(C)n(-c3ccccc3)c2=O)c(=O)n(-c2ccccc2)n1C	-2.28
CC(NC(=O)/C=C/c1cnc2ccccc2n1)C12CC3CC(CC(C3)C1)C2 (stereo not shown)	-10.1
CC(=O)c1cccc(Nc2cc(C)nc3c(C)cccc23)c1.Cl	-72.8
O=C(NNC(=O)C1CC=CCC1C(=O)O)c1ccc(Cl)cc1 (stereo not shown)	20.6
OCC1(Cc2ccccc2)CCCN(Cc2ccn[nH]2)C1 (stereo not shown)	-11.8
COc1ccc(OC)c(/C=C/C(=O)OCC(=O)NC2CCCCCCC2)c1	-4.68
O=C1O/C(=C\c2ccccc2)c2ccccc21	-57.8
CCOC(=O)C1CCCN(S(=O)(=O)c2ccc(-n3cnnn3)c(C)c2)C1 (stereo not shown)	-11.3
COc1ccc(S(=O)(=O)Cc2ccc(C(=O)NC3CC3)o2)cc1	-2.21
COC(=O)CN1C(c2cccc(Cl)c2)=Nc2ccc(Cl)cc2C1c1ccccc1 (stereo not shown)	1.61
Cc1cc2ncn(/N=C/c3ccc([N+](=O)[O-])o3)c2cc1C	-0.858
O=C(NC1CCCCC1)C(c1ccccc1F)N(Cc1ccco1)C(=O)c1ccccn1 (stereo not shown)	-4.03
CC1CCN(c2nc(-c3cccnc3)nc3scc(-c4ccccc4)c23)CC1	15.4
COc1cccc(NC(=O)CSc2nnc(-c3ccoc3C)n2C)c1	4.35
N#CC1=C(Nc2ccccc2)SC=C(c2ccc(F)cc2)N=C1N1CCOCC1	-10.8
COc1ccc(CN2CCN(C(=O)Cn3nc(C(=O)O)c4ccccc4c3=O)CC2)cc1F	-37.4
O=C([O-])c1cc(-c2ccccc2)cc(-c2ccccc2)[n+]1Cc1ccccc1	-10.1
c1ccc(CNc2ncnc3c2cnn3Cc2ccccc2)cc1	-22
Cc1c(C(=O)Nc2ccccc2)cnn1-c1ccccc1	-3.03
Fc1ccc2c(c1)C1C=CCC1C(c1cc3c(cc1Br)OCO3)N2 (stereo not shown)	4.83
Cc1cccc(C)c1OCC(=O)Nc1ccc(N2CCOCC2)cc1	-4.13

Structure (SMILES)	hERG current change (%, negative = inhibition) at 10uM [%]
CCCS(=O)(=O)N1CCC(C(=O)NCCN2CCC(Cc3ccccc3)CC2)CC1	-57.6
N#CC(C(=O)NC1CC1)c1nc2ccccc2nc1N1CCCC1 (stereo not shown)	-7.63
CCOC(=O)C(CC)Sc1ncnc2nc[nH]c12 (stereo not shown)	-12.4
O=C1N=C(N2C=CC(=C3C=CNC=C3)C=C2)/C(=C/N=NC(=O)c2ccccc2)S1	30.3
CS(=O)(=O)NCCSCc1c(F)cccc1Cl	1.87
Cc1cc(C(F)F)n2nc(C(=O)Nc3ccc(F)cc3F)nc2n1	-2.95
CSc1ccccc1NC(=O)CN(C)C(=O)Cc1c[nH]c2ccccc12	-0.585
COc1ccc(-c2cccc(NS(=O)(=O)c3ccc([N+](=O)[O-])cc3)c2)nn1	-15.2
CCOC(=O)C(Cc1ccccc1)(NC(C)=O)C(=O)OCC	7.61
CCOC(=O)C1(CC2CCCCO2)CCN(S(=O)(=O)c2ccc(OC)cc2)CC1 (stereo not shown)	-38.3
COc1ccc(C(=S)N2CCOCC2)cc1OS(=O)(=O)c1ccc(Br)cc1	-70
CNC(=O)/C(=C/c1ccc2c(c1)OCO2)NC(=O)c1ccc(Br)cc1	-63.4
CC1c2cccn2CCN1S(=O)(=O)c1ccccc1 (stereo not shown)	5.9
COc1ccc(-n2c(SCC(=O)Nc3ccccc3)nnc2-c2ccoc2C)cc1	-71.8
O=C1CC2(CCN(C(=O)c3ccc(F)cc3)CC2)Oc2ccccc21	-76
OC(CNCc1ccc(Cl)cc1)(c1ccccc1)c1ccc(F)cc1 (stereo not shown)	-4.52
NC(=O)CSc1nc2c(sc3ccccc32)c(=O)n1CCCN1CCOCC1	-52.8
CCc1nnc(NC(=O)CSC(=S)N2CCOCC2)s1	14.6
N#Cc1ccc(CSc2ccc(S(=O)(=O)N3CCCC3)cn2)cc1	-67.2
C=C(Br)Cn1c(CCCC)nc2ccccc21	-21.6
Cc1cc2c(cc1S(=O)(=O)CCC(=O)NC1CCCCC1C)OCC(=O)N2 (stereo not shown)	-53
CCOc1ccc(N2C(=O)CC(N3CCN(C4CCc5ccccc5C4)CC3)C2=O)cc1 (stereo not shown)	-71.5

Structure (SMILES)	hERG current change (%, negative = inhibition) at 10uM [%]
CC1(C(=O)Nc2nc3ccccc3s2)CC1(Br)Br (stereo not shown)	13.5
COc1ccccc1CCC(=O)Nc1cc(S(=O)(=O)N2CCCCC2)ccc1N1CCN(C)CC1	-26.5
O=C(N/N=C/c1ccccn1)c1ccccc1	2.75
O=c1ccc(-c2ccc(S(=O)(=O)NCC3CCN(Cc4ccccc4F)CC3)s2)n[nH]1	-32.6
Cn1nc(C(=O)Nc2ccccc2)c2c1-c1ccccc1S(=O)(=O)C2	-0.138
COc1ccc(NC(=O)c2cc(-c3ccc(C)o3)nc3ccccc23)c(OC)c1	14.9
F[B-](F)(F)F.OCC[NH+]=c1cc(-c2ccccc2)oc2ccc(Cl)cc12	-71.3
Cc1cc(C)cc(OCC(=O)NNC(=O)c2ccccn2)c1	-34.6
Cc1sc2ncnc(N3CCC(C(=O)N(C)CC(=O)Nc4ccccc4Cl)CC3)c2c1C	-67.7
CCOC(=O)N1CCN(Cc2cn[nH]c2-c2cccc3ccccc23)CC1	-4.57
CCN(CC1CCCO1)C(=O)c1cc(COc2ccc(F)cc2F)on1 (stereo not shown)	-14.8
COc1ccc(CNC(=O)CCOc2ccc(C(C)(C)C)cc2)cc1	8.47
CC1(C)CC2CN(C(=O)Cc3ccccc3)C(C)(C2)C1 (stereo not shown)	0.0688
O=C(NCCN1CCCCC1)Nc1ccc(Cl)cc1	-33.7
O=C(CN1C(=O)C2(OCCO2)c2ccccc21)c1ccc(F)cc1	2.09
CCOC(=O)N1CCC(N2C(=O)c3ccc(C(=O)Nc4ccc(OC)c(OC)c4)cc3C2=O)CC1	23.2
Cc1[nH]c2ccccc2c1C(=O)COC(=O)C(C)C	-6.03
O=C(Nc1nnc(-c2ccc(Cl)cc2)o1)c1cccc(N2C(=O)CCC2=O)c1	12.2
Cc1cc(Cl)ccc1OCC(=O)N1CCCN(C(=O)COc2ccc(Cl)cc2C)CC1	-58.5
Cc1ccc(C(=O)C[n+]2cccc3ccccc32)cc1.[Br-]	-9.35
Cc1cc(F)ccc1S(=O)(=O)Nc1ccccc1C(=O)Nc1ccccc1-c1nc2ccccc2[nH]1	4.92
O=C(NCc1ccncc1)c1cccc(F)c1	0.361
